Results on 13 compounds are retold here after PubChem BioAssay (NCI).

About 83,000 compounds went through this panel and 20% of them were active in at least one assay; those are over-represented in the sample as a whole.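 Percent growth is the endpoint: 0 to 100 indicates growth inhibition (40 means 60% inhibition), 0 means no net growth, and negative values indicate cell death.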 Unmarked numbers belong to inactive results. Calls of active or inactive are those of the source. Rule for the calls: active = growth percent below 10; inactive = the rest.

Some test systems named below: NCI-H23 lung; NCI-H226 lung; NCI-H322M lung; HOP-62 NSCLC; NCI-H460 lung; HOP-92 NSCLC; NCI-H522 lung; A549/ATCC NSCLC; 786-0 renal; COLO 205 colon.
Assay in all cases: NCI-60 one-dose screen, 48 h (100 = growth as untreated, 0 = no growth, -100 = all killed)
What all share (conditions): 10 µM unless noted

Take `CCC(=O)c1cc(C(=O)OC)c2ccc3c4ccccc4ccc3n12`: the growth was 85.2% with NCI-H23 lung; 50.4% in the experiment with NCI-H226 lung; 93.5% in the experiment on NCI-H322M lung; 65.4% in the experiment with HOP-62 NSCLC; 26.1% in the experiment with NCI-H460 lung; 88.7% in the experiment with HOP-92 NSCLC. Besides, the growth in the experiment with NCI-H522 lung is 102%; in the experiment on A549/ATCC NSCLC, 67.9%; in the experiment with 786-0 renal, 66.8%; with COLO 205 colon it was 80.5%.

With `COc1c(B(O)O)cccc1-c1nc2ccc3cn[nH]c3c2c2c1CCCC2`, the growth was 72.8% with NCI-H23 lung; 49.5% in the experiment with NCI-H226 lung; 67.7% with NCI-H322M lung; 68.7% in the experiment on HOP-62 NSCLC; 56.8% in the experiment with NCI-H460 lung; 27.2% in the experiment on HOP-92 NSCLC. Moreover, the growth with NCI-H522 lung is 62.6%; with A549/ATCC NSCLC, 41.9%; with 786-0 renal, 31.8%; in the experiment with COLO 205 colon, 71.7%.

In the case of `FC(F)(F)c1cc2c(Cl)ncnc2n1CCC1CCOCC1`, the growth in the experiment on NCI-H23 lung was -14.4% (active); in the experiment with NCI-H226 lung, 39%; with NCI-H322M lung, -72.6% (active); in the experiment with HOP-62 NSCLC, 6.11% (active); with NCI-H460 lung it was -68.8% (active); in the experiment with HOP-92 NSCLC, 71.5%. In addition, the growth in the experiment with NCI-H522 lung was -80% (active); in the experiment with A549/ATCC NSCLC, 97.6%; with 786-0 renal, 87.7%; in the experiment on COLO 205 colon it was 71.5%.

In the case of `COc1ccc(NC(=O)Cn2c(/C=C/c3cccc(OC)c3)nc3ccccc3c2=O)cc1`, the growth in the experiment on NCI-H23 lung is 40.8%; in the experiment with NCI-H226 lung, 1.28% (active); in the experiment with NCI-H322M lung, 42.3%; in the experiment on HOP-62 NSCLC, -11.5% (active); in the experiment on NCI-H460 lung, 15.2%; in the experiment with HOP-92 NSCLC, 3.74% (active). Also, the growth in the experiment with NCI-H522 lung was 27.3%; with A549/ATCC NSCLC it was 12.8%; in the experiment on 786-0 renal, -70.7% (active); in the experiment with COLO 205 colon, 71.6%.

As to `OC(c1ccccc1)(c1ccccc1)C1CCN(c2ccc3nnc(Cl)n3n2)CC1`, the growth in the experiment with NCI-H23 lung was 36.8%; with NCI-H226 lung, 11.2%; with NCI-H322M lung it was 74.1%; with HOP-62 NSCLC, 63.7%; in the experiment on NCI-H460 lung, 19.8%; in the experiment on HOP-92 NSCLC, 19.7%. Also, the growth was -60.4% (active) in the experiment on NCI-H522 lung, 36.3% with A549/ATCC NSCLC, 41.8% in the experiment on 786-0 renal and -29.4% (active) in the experiment on COLO 205 colon.

Regarding `CC(C)(C)c1cc(-c2cc(-c3ccccc3)[nH]c(=O)c2C#N)cc(C(C)(C)C)c1`, the growth in the experiment on NCI-H23 lung is 40.4%; in the experiment with NCI-H226 lung, 3.42% (active); in the experiment with NCI-H322M lung, 23.6%; in the experiment on HOP-62 NSCLC it was -40.2% (active); in the experiment with NCI-H460 lung, 14.9%; in the experiment with HOP-92 NSCLC, -16% (active). The growth is 41.8% in the experiment with NCI-H522 lung, 5.52% (active) in the experiment with A549/ATCC NSCLC, 23% in the experiment with 786-0 renal and 91.5% in the experiment with COLO 205 colon.

Consider `CCCCCCCCc1ccc(C(=O)Nc2ccc(C)cc2C(=O)O)cc1`, for which the growth in the experiment with NCI-H23 lung was 85.2%; with NCI-H226 lung, 84.3%; in the experiment with NCI-H322M lung, 91.1%; with HOP-62 NSCLC, 96.3%; in the experiment on NCI-H460 lung, 88.4%; in the experiment on HOP-92 NSCLC, 10.4%. The growth in the experiment on NCI-H522 lung was 73.2%; in the experiment on A549/ATCC NSCLC, 66.8%; with 786-0 renal, 89.6%; in the experiment on COLO 205 colon it was 119%.

With `Cn1cc(-c2cc(N)n3nc(-c4c[nH]c5ccccc45)cc3n2)c2cc(F)ccc21`, the growth with NCI-H23 lung was 44.7%; in the experiment on NCI-H226 lung, 91.4%; in the experiment with NCI-H322M lung, 65.1%; in the experiment with HOP-62 NSCLC, -22.1% (active); with NCI-H460 lung, -23.9% (active); in the experiment on HOP-92 NSCLC it was 31.3%. Further, the growth in the experiment on NCI-H522 lung was -61.8% (active); in the experiment on A549/ATCC NSCLC it was 13.7%; in the experiment on 786-0 renal it was -2.12% (active); in the experiment with COLO 205 colon it was -47.4% (active).

On to `C/C(=N/O)c1ccc(NC(=O)CSc2nnc(-c3ccc(-c4nc5ccc(Cl)cc5[nH]4)cc3)o2)cc1`, for which the growth is -59.5% (active) in the experiment on NCI-H23 lung; -39% (active) with NCI-H226 lung; 3.18% (active) in the experiment with NCI-H322M lung; -82% (active) in the experiment with HOP-62 NSCLC; -100% (active) in the experiment on NCI-H460 lung; -53.4% (active) with HOP-92 NSCLC. Besides, the growth with NCI-H522 lung was -48.6% (active); in the experiment with A549/ATCC NSCLC, -13.3% (active); in the experiment on 786-0 renal it was -66.1% (active); in the experiment on COLO 205 colon, 50.3%.

Regarding `CCCCNC(=S)Nc1ccc(OCc2nc3ccc(Cl)cc3[nH]2)cc1`, the growth in the experiment with NCI-H23 lung is 29.3%; with NCI-H226 lung, 58.4%; in the experiment with NCI-H322M lung, 57%; in the experiment with HOP-62 NSCLC it was 49.5%; in the experiment on NCI-H460 lung, 15.6%; in the experiment with HOP-92 NSCLC it was -0.247% (active). The growth in the experiment with NCI-H522 lung was -57.5% (active); with A549/ATCC NSCLC it was 52.7%; in the experiment on 786-0 renal, 31.3%; in the experiment on COLO 205 colon, 24.9%.

On to `COc1ccc(N=Nc2c(N)nn3c(-c4ccc5c(c4)C=S=C5)ccnc23)cc1`, for which the growth with NCI-H23 lung was 27%; in the experiment on NCI-H226 lung it was 22.8%; in the experiment with NCI-H322M lung, 49.1%; with HOP-62 NSCLC, 42.5%; in the experiment with NCI-H460 lung it was 35.3%; in the experiment with HOP-92 NSCLC it was 4.83% (active). Further, the growth was -12.6% (active) in the experiment with NCI-H522 lung, 43% with A549/ATCC NSCLC, 55.7% in the experiment on 786-0 renal and 54.8% with COLO 205 colon.

Turning to `Cn1cc(-c2cc3nc(-c4c[nH]c5ccccc45)cc(N)n3n2)c2ccccc21`, the growth with NCI-H23 lung is -56.9% (active); in the experiment on NCI-H226 lung, 5.22% (active); with NCI-H322M lung it was 19.4%; with HOP-62 NSCLC it was -68.2% (active); in the experiment on NCI-H460 lung it was -75.5% (active); in the experiment on HOP-92 NSCLC, -29.4% (active). Further, the growth in the experiment with NCI-H522 lung was -65.5% (active); in the experiment on A549/ATCC NSCLC it was -81.7% (active); in the experiment on 786-0 renal, -90.6% (active); in the experiment with COLO 205 colon, -88.8% (active).

Take `O=C1Nc2ccccc2/C1=C/C(=O)c1cc2ccccc2oc1=O`: the growth in the experiment on NCI-H23 lung is 93.4%; with NCI-H226 lung it was 93.7%; in the experiment on NCI-H322M lung, 102%; in the experiment on HOP-62 NSCLC it was 101%; with NCI-H460 lung, 108%; with HOP-92 NSCLC, 119%. The growth in the experiment on NCI-H522 lung is -34.9% (active); in the experiment with A549/ATCC NSCLC, 106%; in the experiment on 786-0 renal it was 117%; with COLO 205 colon, -15.4% (active).
